Measured potencies and affinities stand elsewhere. Calls of active or inactive are those of the source.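 Rule for the calls: active = a dose-response fit showing signal loss, with half-maximal concentration no higher than twice the top tested dose; inconclusive = flat fit between 30% and 70% signal loss, or poor fit; inactive = the rest.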
assay: viability loss in HepG2 hepatoma cells – cell-based, cherry-picks, set 2, cytotoxicity control, dose response (AID 687002); settings: ATP luminescence (CellTiter-Glo), 48 h; series mostly up to 26 µM

Row | SMILES | outcome
1 | O=C(C1CCOCC1)N1C[C@H]2[C@@H](c3ccccc31)[C@@H](CO)N2Cc1ccccc1Cl | inactive
2 | COCC(=O)NC[C@H]1N[C@H](CO)[C@H]1c1ccc(C2=CCCC2)cc1 | inactive
3 | CC(C)CC#Cc1ccc2c(c1)O[C@H](CN(C)C(=O)C1CCC1)[C@@H](C)CN([C@@H](C)CO)S2(=O)=O | inactive
4 | COc1ccc(C2CC(c3cccs3)=NN2C(=O)c2ccco2)cc1OC (stereo not drawn) | inactive
5 | S=C(Nc1ccc(Cl)cc1Cl)Nc1ccccc1Oc1ccccc1 | inactive
6 | Cc1cccc(C)c1NC(=O)C1CCCN1C(=O)NCc1ccccc1 (stereo not drawn) | inactive
7 | N#C[C@H]1[C@@H](c2ccc(C#CCC3CCCC3)cc2)[C@@H](CO)N1C(=O)c1ccccn1 | inactive
8 | CN1C[C@@H]2C(c3ccc(C(F)(F)F)cc3)C3(c4ccccc4)CC2(C3)[C@H]1c1ccccc1 (stereo partly drawn) | inactive
9 | Cc1ccc(OCC(=O)NC(C)c2ccccc2)cc1 (stereo not drawn) | inactive
10 | COc1ccc(NC(=O)N(C)C[C@@H]2OCCCC[C@@H](C)Oc3ccc(NC(=O)Nc4ccc5c(c4)OCO5)cc3C(=O)N([C@@H](C)CO)C[C@H]2C)cc1 | inactive
11 | Cc1ccc2cc(NC(=O)c3ccccc3)ccc2n1 | inactive
12 | Cc1noc(C)c1S(=O)(=O)Nc1ccc2c(c1)CC(=O)N([C@H](C)CO)C[C@H](C)[C@H](CN(C)S(=O)(=O)c1cccs1)O2 | inactive
13 | C[C@@H]1CN([C@H](C)CO)S(=O)(=O)c2ccc(-c3ccccc3)cc2O[C@H]1CN(C)C(=O)C1CCCCC1 | inactive
14 | COc1cccc(S(=O)(=O)N(C)C[C@@H]2OCc3ccccc3-c3ccccc3C(=O)N([C@@H](C)CO)C[C@@H]2C)c1 | inactive
15 | CNC[C@@H]1OCCCC[C@@H](C)Oc2ccc(NC(=O)NC(C)C)cc2C(=O)N([C@@H](C)CO)C[C@H]1C | inactive
16 | Cc1ccc(N2CCN(C(CCc3ccccc3)C(=O)Nc3c(C)cccc3C)CC2)cc1 (stereo not drawn) | inactive
17 | CCNC(=O)C[C@H]1CC[C@H](NC(=O)NC2CCCCC2)[C@@H](CO)O1 | inactive
18 | C[C@@H]1CN([C@@H](C)CO)C(=O)Cc2cc(NS(=O)(=O)c3ccccc3)ccc2O[C@@H]1CN(C)Cc1ccc(Cl)c(Cl)c1 | inactive
19 | C(=Nn1cnnc1)c1ccc2c(c1)CCC2 | inactive

Row | SMILES | outcome
20 | CCCC(C)(C)C(=O)N1CCC1(C)C(=O)Nc1ccc(C)cc1 (stereo not drawn) | inactive
21 | CO[C@@H]1CN(C)C(=O)c2cc(NS(=O)(=O)c3cccc(C)c3)ccc2OC[C@@H](C)NC[C@H]1C | inactive
22 | O=C(CN(c1ccc(F)cc1)S(=O)(=O)c1ccccc1)NCCSC1CCCCC1 | inactive
23 | C[C@H](O)C#Cc1ccc2c(c1)O[C@H](CN(C)Cc1ccncc1)[C@H](C)CN([C@H](C)CO)S2(=O)=O | inactive
24 | CC(C)NC(=O)Nc1ccc2c(c1)CC(=O)N([C@H](C)CO)C[C@H](C)[C@@H](CN(C)C(=O)Nc1ccc3c(c1)OCO3)O2 | inactive
25 | COc1ccc(N2CCN(C(=O)CSc3ncnc4c3cnn4-c3ccccc3C)CC2)cc1 | inactive
26 | C/C=C/c1ccc([C@@H]2[C@H]3CN(C(=O)Nc4ccc(OC)cc4)CCCCN3[C@H]2CO)cc1 | inactive
27 | C[C@@H]1CCCCO[C@@H](CN(C)C(=O)CCCN(C)C)[C@@H](C)CN([C@H](C)CO)C(=O)c2cc(NC(=O)Cc3ccccc3)ccc2O1 | inactive
28 | Cc1ccc(NC(=S)Nc2ccc(Cl)c(Cl)c2)c(OC(F)F)c1 | inactive
29 | C[C@@H]1CCCCO[C@@H](CN(C)C(=O)Nc2ccc3c(c2)OCO3)[C@@H](C)CN([C@H](C)CO)C(=O)c2cc(NC(=O)Nc3cccc4ccccc34)ccc2O1 | inactive
30 | Cc1ccc(-n2ncc3c(SCC(N)=O)ncnc32)cc1C | inactive
31 | COC(=O)C1=C(C)N(Cc2ccc(Br)cc2)C(=S)NC1c1cccc(Br)c1 (stereo not drawn) | inactive
32 | COc1cccc(NC(=O)CN2CCN(S(=O)(=O)c3ccc(C(C)C)cc3)CC2)c1 | inactive
33 | CC(=O)c1sc(NC(=O)c2cc(-c3ccccc3)nn2-c2ccccc2)nc1C | inactive
34 | CN1CCN(CCCNC(=O)c2ccc(/C=C3\Oc4ccccc4N(Cc4ccccc4F)C3=O)cc2)CC1 | inactive
35 | Cc1cccc(NC(=S)NN(Cc2ccccc2)c2ccccc2)c1C | inactive
36 | CCc1ccc(NC(=O)[C@H](C)NC(=O)C2CCN(C(=O)[C@@H](N)C(C)C)CC2)cc1 | inactive
37 | CC(=O)c1sc(NC(=O)C2(F)C(F)(F)C(F)(F)C(F)(F)C(F)(F)C2(F)F)nc1C | inactive
38 | O=C(Oc1ccc2c3c(c(=O)oc2c1)CCCC3)c1ccco1 | inactive

Source: PubChem BioAssay
